{"source": "PubChem BioAssay (NCATS)", "note": "Results filed as inconclusive are left out. Active and inactive are the calls of the source. Calls come from the whole dose curve; as a rule, active = well fitted inhibition curve with a large enough effect; inconclusive = small, poorly fitted or top-dose-only effect; inactive = flat fitted curve, though single readings scatter. % is set by controls: 0 for no effect and ±100 for the full control effect.", "data": [{"molecular_target": "Calcium and integrin-binding protein 1 (Homo sapiens) (UniProt Q99828)", "sequence (Q99828 whole entry, looked up)": "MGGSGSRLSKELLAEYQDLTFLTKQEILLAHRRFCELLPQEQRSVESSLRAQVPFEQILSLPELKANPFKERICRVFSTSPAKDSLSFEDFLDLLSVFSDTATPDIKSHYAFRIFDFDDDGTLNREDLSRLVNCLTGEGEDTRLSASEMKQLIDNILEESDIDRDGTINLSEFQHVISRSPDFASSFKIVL", "test": "Primary qHTS for Identification of Calcium Integrin Binding Protein 1 (CIB1) Competitor (AID 1508620); note: top concentration of the series differs between compounds", "details": "CIB1-GST / FITC-alphaIIb peptide fluorescence polarization; series mostly up to 57.7 µM; activity change, negative = inhibition: at the top concentration", "how_it_was_run": "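Fluorescence polarization competition: GST-tagged CIB1 (1 uM final) preincubated with compound 15 min at room temperature, then FITC-labelled alphaIIb peptide (100 nM final) added. After 15 min at room temperature, polarization read at Ex 480/Em 540.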", "values": [{"compound": "CC1(C)CCC(C)(C)c2cc3c(cc21)Sc1ccccc1N=C3c1ccc(C(=O)O)cc1", "activity change, negative = inhibition": "-2.38% [at 114 µM] (inactive)"}, {"compound": "CCC[C@@H]1C[C@@H](C(=O)N[C@@H]([C@H]2O[C@H](SC)[C@H](O)[C@@H](O)[C@@H]2O)[C@@H](C)O)N(C)C1", "activity change, negative = inhibition": "4.43% [at 114 µM] (inactive)"}, {"compound": "CC(=C/C(=O)O)/C=C/[C@]1(O)[C@@]2(C)CO[C@]1(C)C[C@H](O[C@@H]1O[C@H](CO)[C@@H](O)[C@H](O)[C@H]1O)C2", "activity change, negative = inhibition": "3.29% (inactive)"}, {"compound": "CC1OC(OC2C(C)OC(OC3C(OC(=O)/C=C/c4ccc(O)cc4)C(CO)OC(OC4(COC(=O)/C=C/c5ccc(O)cc5)OC(CO)C(O)C4O)C3OC3OCC(O)(CO)C3O)C(O)C2O)C(O)C(O)C1O", "note": "(centres undefined)", "activity change, negative = inhibition": "0.727% [at 30.2 µM] (inactive)"}, {"compound": "Cc1cccc(-c2[nH]c(CNc3ccccc3F)nc2-c2ccc3ncnn3c2)n1", "activity change, negative = inhibition": "-5.2% [at 114 µM] (inactive)"}, {"compound": "COc1ccc(C[C@H](N)C(=O)N[C@H]2[C@@H](O)[C@H](n3cnc4c(N(C)C)ncnc43)O[C@@H]2CO)cc1", "activity change, negative = inhibition": "3.37% [at 114 µM] (inactive)"}, {"compound": "CC1CCC2(O1)C(C)(C)CC(O[C@@H]1O[C@H](CO[C@@H]3OC[C@](O)(CO)[C@H]3O)[C@@H](O)[C@H](O)[C@H]1O)CC2(C)O", "note": "(some centres undefined)", "activity change, negative = inhibition": "-1.07% (inactive)"}, {"compound": "C[C@@H]1O[C@@H](O[C@H]2[C@H](OC(C#N)c3ccc(O)cc3)O[C@H](CO)[C@@H](O)[C@@H]2O)[C@H](O)[C@H](O)[C@H]1O", "note": "(some centres undefined)", "activity change, negative = inhibition": "-2.01% (inactive)"}, {"compound": "NC(=O)c1ccc(OCC2NC(=O)C3CCCN3C2=O)cc1", "note": "(centres undefined)", "activity change, negative = inhibition": "-4.46% [at 114 µM] (inactive)"}, {"compound": "CC(=O)O[C@@H]1[C@H](O[C@@H]2O[C@H](CO)[C@@H](O)[C@H](O)[C@H]2O)[C@@H](O[C@@H]2O[C@@H](C)[C@H](O)[C@@H](O[C@@H]3O[C@H](CO)[C@@H](O)[C@H](O)[C@H]3O)[C@H]2O)[C@H](OC(=O)C23CCC4(C)C(=CCC5C6(C)CC(O)C(O[C@@H]7O[C@H](C(=O)O)[C@@H](O)[C@H](O)[C@H]7O)C(C)(C(=O)O)C6CCC54C)C2CC(C)(C)CC3O)O[C@@H]1C", "note": "(some centres undefined)", "activity change, negative = inhibition": "4.49% [at 12.4 µM] (inactive)"}, {"compound": "CC(C)C1(O[C@@H]2O[C@H](CO)[C@@H](O)[C@H](O)[C@H]2O)CC=C(CO)CC1", "note": "(some centres undefined)", "activity change, negative = inhibition": "-1.87% (inactive)"}, {"compound": "CCc1c(CC(N)=O)c2cc(OCCCP(=O)(O)O)ccc2n1Cc1ccccc1", "activity change, negative = inhibition": "2.04% [at 114 µM] (inactive)"}, {"compound": "C=C(C(=O)O)C1CCC(C)C2CCC(=O)OC2(C)C1", "note": "(centres undefined)", "activity change, negative = inhibition": "-12.8% [at 114 µM] (inactive)"}, {"compound": "COc1c2c(c(C)c3c1C(=O)OC3)O[C@@]1(C)C[C@@H](O)[C@]34O[C@](OC)(CC[C@]3(C)[C@H]1C2)OC4(C)C", "activity change, negative = inhibition": "-4.67% (inactive)"}, {"compound": "C=C1CC[C@H]2[C@@H](/C=C(\\C)C(=O)[C@@]3(OC(C)=O)C[C@H](C)[C@H](OC(C)=O)[C@@H]3[C@H]1OC(C)=O)C2(C)C", "activity change, negative = inhibition": "-6.81% (inactive)"}, {"compound": "CC1=CC(=O)C[C@H]2[C@@H]1CC[C@@H](C)[C@]21CO[C@H](c2ccoc2)C1=O", "activity change, negative = inhibition": "-2.04% (inactive)"}, {"compound": "CN1C(=O)N[C@@H](Cc2c[nH]c3c(Cl)cccc23)C1=O", "activity change, negative = inhibition": "1.98% [at 114 µM] (inactive)"}, {"compound": "CC(=O)N1c2ccccc2C2(O)CC3C(=O)NC(CC(C)C)C(=O)N3C12", "note": "(centres undefined)", "activity change, negative = inhibition": "0.22% (inactive)"}, {"compound": "CC1CCC2C(C)(C)CC(C)(CO)C2(O)C1C(=O)O", "note": "(centres undefined)", "activity change, negative = inhibition": "2.54% [at 114 µM] (inactive)"}, {"compound": "C[C@@H]1O[C@@H](O[C@H]2[C@H](O[C@H]3CC[C@@]4(C)C(CC[C@]5(C)C4CC=C4[C@@H]6CC(C)(C)CC[C@]6(C(=O)O)CC[C@]45C)[C@]3(C)CO)OC[C@H](O)[C@@H]2O)[C@H](O)[C@H](O[C@@H]2OC[C@@H](O)[C@H](O)[C@H]2O)[C@H]1O", "note": "(some centres undefined)", "activity change, negative = inhibition": "0.0572% [at 30.2 µM] (inactive)"}, {"compound": "C[C@]1(OC(=O)/C=C/c2ccccc2)C[C@H](O)[C@]2(O)C=CO[C@@H](O[C@@H]3O[C@H](CO)[C@@H](O)[C@H](O)[C@H]3O)C12", "note": "(some centres undefined)", "activity change, negative = inhibition": "-2.14% (inactive)"}, {"compound": "CCc1nc(C(N)=O)c(Nc2ccc(N3CCC(N4CCN(C)CC4)CC3)c(OC)c2)nc1NC1CCOCC1", "Potency": "inactive"}, {"compound": "C[C@@H]1O[C@@H](O[C@H]2[C@H](O[C@H]3[C@H](O[C@H]4CC[C@@]5(CO)C(CC[C@]6(C)C5CC=C5C7CC(C)(C)C[C@@H](O)[C@]7(C)CC[C@]56C)C4(C)C)O[C@H](C(=O)O)[C@@H](O)[C@@H]3O)OC[C@@H](O)[C@@H]2O)[C@H](O)[C@H](O)[C@H]1O", "note": "(some centres undefined)", "activity change, negative = inhibition": "-1.21% [at 30.2 µM] (inactive)"}, {"compound": "O=C(O)C[C@@H](NC(=O)c1cc(-c2ccc(-c3ccncc3)cc2)cs1)c1ccccc1", "activity change, negative = inhibition": "-11.6% [at 114 µM] (inactive)"}, {"compound": "O=C(NN1CCCCC1)c1nn(-c2ccc(Cl)cc2Cl)c(-c2ccc(C#Cc3ccc(C(F)(F)F)cc3)s2)c1CNS(=O)(=O)N1CCCC1", "activity change, negative = inhibition": "3.06% [at 114 µM] (inactive)"}, {"compound": "C[C@H]1C[C@H]2[C@@H]3CCC4=CC(=O)C=C[C@]4(C)[C@@]3(F)[C@@H](O)C[C@]2(C)[C@@]1(O)C(=O)COP(=O)(O)O", "activity change, negative = inhibition": "0.0609% [at 114 µM] (inactive)"}, {"compound": "CC(=O)N1CCN(NC(=O)c2ccc(F)cc2)CC1", "activity change, negative = inhibition": "-0.686% [at 114 µM] (inactive)"}, {"compound": "FC(F)(F)c1cc(C(F)(F)F)c2ccc3nc(-c4nnco4)cn3c2n1", "activity change, negative = inhibition": "3.19% [at 114 µM] (inactive)"}, {"compound": "C=C1CC[C@H]2[C@@](C)(CCC[C@@]2(C)C(=O)O)[C@@H]1CCC(C)CCO", "note": "(some centres undefined)", "activity change, negative = inhibition": "-0.143% (inactive)"}, {"compound": "COc1cc(/C=C/C(=O)OC2CC(C)=C(C(=O)O)/C2=C/CO[C@@H]2O[C@H](CO)[C@@H](O)[C@H](O)[C@H]2O)ccc1O", "note": "(some centres undefined)", "activity change, negative = inhibition": "-9.53% (inactive)"}, {"compound": "C[C@@H]1O[C@@H](O[C@H]2[C@H](O[C@H]3CO[C@@H](O[C@H]4CC[C@@]5(C)C(CC[C@]6(C)C5CC[C@]57OC[C@@]8(CC[C@](C)(CO)CC85)[C@H](O)C[C@]76C)C4(C)C)[C@H](O[C@@H]4O[C@H](CO)[C@@H](O)[C@H](O)[C@H]4O)[C@H]3O)O[C@H](CO)[C@@H](O)[C@@H]2O)[C@H](O)[C@H](O)[C@H]1O", "note": "(some centres undefined)", "activity change, negative = inhibition": "6.02% [at 30.2 µM] (inactive)"}, {"compound": "C=C1CCC2C(C)(C)C(O)CCC2(C)C1CCC(C)CCOC(=O)CCC(=O)O", "note": "(centres undefined)", "activity change, negative = inhibition": "-8.6% (inactive)"}, {"compound": "CC1(CCC(=O)O)C(=O)C=CC23CC4CC(OC4(C)C2O)C13", "note": "(centres undefined)", "activity change, negative = inhibition": "-0.22% (inactive)"}, {"compound": "CCOC(=O)c1c(C)nn(-c2cccc([N+](=O)[O-])c2)c1C", "activity change, negative = inhibition": "4.91% [at 114 µM] (inactive)"}, {"compound": "C=CC(C)(O)CO[C@@H]1O[C@H](CO)[C@@H](O)[C@H](O)[C@H]1O", "note": "(some centres undefined)", "activity change, negative = inhibition": "-5.25% [at 114 µM] (inactive)"}, {"compound": "NC1CCC(N[C@@H]2C[C@H]2c2ccccc2)CC1", "note": "(some centres undefined)", "Potency": "inactive"}, {"compound": "O=C(/C=C/c1ccccc1)OCC1=CC[C@@H]2C(C(=O)O)=CO[C@@H](O[C@@H]3O[C@H](CO)[C@@H](O)[C@H](O)[C@H]3O)[C@H]12", "activity change, negative = inhibition": "0.537% (inactive)"}, {"compound": "C=C[C@H]1[C@H](O[C@@H]2O[C@H](CO)[C@@H](O)[C@H](O)[C@H]2O)OC=C(C(=O)OC)[C@H]1C[C@@H]1N[C@H](C(=O)O)Cc2c1[nH]c1ccccc21", "activity change, negative = inhibition": "-15.3% (inactive)"}, {"compound": "O=C(O)c1cc(O[C@@H]2O[C@H](CO[C@@H]3OC[C@@H](O)[C@H](O)[C@H]3O)[C@@H](O)[C@H](O)[C@H]2O)c2ccccc2c1O", "activity change, negative = inhibition": "-9.83% (inactive)"}]}]}
